# According to ChEMBL document CHEMBL3988442, “University of Dundee, Small-Polar-MMV Screening Library” (2021):
# Out of some 66,000 compounds screened, about 960 (1.5%) showed an effect of 50% or more. The sample as a whole holds a higher share of strong results than the screen did.
# System: Trypanosoma brucei
# Test: Trypanosoma brucei 72 hour study
# Format: functional, organism-based
# Design: scale not given: in the data most compounds retested in dose-response had high values
structure (smiles),measurement,setting,value
Cn1cnnc1S(=O)(=O)C1CCN(S(=O)(=O)c2ccccc2F)CC1,Percent Effect,"30 µM, 30.03 µM",-32%
Cc1cc(F)c(S(=O)(=O)NCC(C)(C)N)cc1F.Cl,Percent Effect,"30 µM, 30.03 µM",-16.06%
CSc1nccc(N2CCC3(CCCN(Cc4cccc(C)c4)C3)C2)n1 (stereo not drawn),Percent Effect,"30.3 µM, […]",99.66%
CC(=O)N1CCC(N2CCC(c3nc(C)cc(C)n3)C2)CC1.O=CO (stereo not drawn),Percent Effect,"30.3 µM, […]",-13.11%
CS(=O)(=O)N1CCO[C@@H]2CN(C(=O)N3CCOCC3)CC[C@@H]2C1,Percent Effect,"30.3 µM, […]",-93.06%
COc1cc(CNC(C)c2ccc(F)c(F)c2)cc2c1OCCO2.O=C(O)C(=O)O (stereo not drawn),Percent Effect,"30.3 µM, […]",100.7%
CCc1ncc2c(n1)CN(Cc1cccc3c1OCCO3)CC2,Percent Effect,"30 µM, 30.03 µM",-15.38%
CSCc1cc(F)ccc1CNC(=O)N1CCC(CO)CC1,Percent Effect,"30 µM, 30.03 µM",-59.11%
CCCN1CCC(NC(=O)c2csc(C)c2C)CC1,Percent Effect,"30.3 µM, […]",-65.99%
CS(=O)(=O)N1C[C@H]2CCC[C@@]2(COc2ccccn2)C1.O=C(O)C(F)(F)F,Percent Effect,"30 µM, 30.03 µM",-36.44%
Cc1nn(C(C)C)c(C)c1CN1CCN(C2CCCCC2)C(=O)C1.O=C(O)CC(O)(CC(=O)O)C(=O)O,Percent Effect,"30.3 µM, […]",-4.336%
CN(C)CC1(O)CCN(S(=O)(=O)c2cccc(F)c2)C1 (stereo not drawn),Percent Effect,"30.3 µM, […]",-12.71%
CCn1cc(-c2cc(-c3cc(CN(C)C)cs3)nc(N)c2C#N)c(C)n1,Percent Effect,"30 µM, 30.03 µM",-4.566%
Cn1cccc1C(=O)N1C[C@H]2CN(Cc3cccc(F)c3)C[C@H]2C1.O=C(O)C(F)(F)F,Percent Effect,"30.3 µM, […]",-14.05%
CCNC(=O)NC[C@H]1COCc2nc3cc(OC)ccc3n21,Percent Effect,"30 µM, 30.03 µM",86.68%
COc1ccc(C)cc1NC(=O)Nc1cnc(N2CCCC2)nc1,Percent Effect,"30 µM, 30.03 µM",-9.808%
Cc1nc(NCc2cccnc2)cc(C2COCCN2)n1 (stereo not drawn),Percent Effect,"30.3 µM, […]",-2.285%
Cc1ccc(N2Cc3nc(=O)n(C(C)C)n3C2=O)cc1,Percent Effect,"30 µM, 30.03 µM",-28.54%
COc1ccc(CN2CCOCC3(CCN(C4CCOCC4)C3)C2)cc1.O=C(O)C(F)(F)F.O=C(O)C(F)(F)F (stereo not drawn),Percent Effect,"30 µM, 30.03 µM",20.44%
COc1ccccc1CC1CCCN(CC(=O)NC2CC2)C1 (stereo not drawn),Percent Effect,"30.3 µM, […]",6.426%
Cl.Clc1ccccc1OCCc1cc(C2CCNC2)n[nH]1 (stereo not drawn),Percent Effect,"30.3 µM, […]",-6.852%
CC(C)C1CC(=O)Nc2c1cnn2Cc1ccco1 (stereo not drawn),Percent Effect,"30 µM, 30.03 µM",5.524%
Cc1occc1C(=O)NCC(=O)NCCCOc1ccc(F)cc1,Percent Effect,"30 µM, 30.03 µM",-42.11%
Cc1cc(S(=O)(=O)NC(C)(C)CN)c(F)cc1F.Cl,Percent Effect,"30 µM, 30.03 µM",-23.52%
Cc1cc2c(=O)n3c(nc2s1)CCN(Cc1[nH]cnc1C)CC3.Cl,Percent Effect,"30.3 µM, […]",-2.938%
Cc1ccccc1SC1CCN(C(=O)C2CNCC(=O)N2)CC1 (stereo not drawn),Percent Effect,"30.3 µM, […]",6.741%
CN(C)[C@@H]1CN(Cc2ccc(O)cc2)C[C@H]1c1cn(C)c2ccccc12.Cl,Percent Effect,"30.3 µM, […]",10.26%
Fc1cccc(N2CCCC3(CN(Cc4ccncc4)CCO3)C2)c1.O=C(O)C(F)(F)F.O=C(O)C(F)(F)F.O=C(O)C(F)(F)F (stereo not drawn),Percent Effect,"30 µM, 30.03 µM",7.874%
Cc1nc(CN2CCCC(N(C)CCCc3ccccc3)C2)no1 (stereo not drawn),Percent Effect,"30.3 µM, […]",-9.572%
O=C(C1CCOCC1)N1CCc2ncc(CN3CCOCC3)n2CC1.O=C(O)C(F)(F)F,Percent Effect,"30.3 µM, […]",-405.3%
Cc1ccc(C(=O)N2CC(=O)N(Cc3cccs3)CC(O)C2)cc1 (stereo not drawn),Percent Effect,"30.3 µM, […]",2.037%
CN(c1ccncn1)C1CC2(CCN(C(=O)Cc3cccs3)C2)C1 (stereo not drawn),Percent Effect,"30.3 µM, […]",-10.04%
O=C(NCC1CCCO1)N1CCN(Cc2ccc3c(c2)CCO3)CC1 (stereo not drawn),Percent Effect,"30.3 µM, […]",17.02%
Cl.Cl.c1cnc(NCc2cncc3c2CCN(Cc2cccs2)C3)nc1,Percent Effect,"30 µM, 30.03 µM",-8.466%
CCN1C(=O)CC[C@]12CC[C@@H](NC(=O)c1cnccn1)CC2,Percent Effect,"30.3 µM, […]",-18.7%
CCn1c(CN2CCCC(O)(c3ccc(F)cc3)CC2)cnc1SC.O=C(O)CC(O)(CC(=O)O)C(=O)O (stereo not drawn),Percent Effect,"30.3 µM, […]",-0.3019%
CC(C)Oc1cc(N2C[C@H](C3CC3)[C@@H](N)C2)nc(N)n1,Percent Effect,"30 µM, 30.03 µM",88.99%
NC(=O)c1ccccc1NC(=O)CCN1CCN(c2ccccc2)CC1,Percent Effect,"30 µM, 30.03 µM",4.761%
COc1cc(CNC(=O)NCc2c(C)cc(C)[nH]c2=O)ccc1C,Percent Effect,"30 µM, 30.03 µM",17.33%
CCSc1cncc(N2CCC(NC(=O)C3CCCCC3)CC2)n1,Percent Effect,"30.3 µM, […]",77.16%
O=C(CCc1cccs1)N1CCc2[nH]nc(COc3ccccc3)c2C1,Percent Effect,"30 µM, 30.03 µM",68.24%
CC1c2ncc(Cn3cncn3)n2CCN1C(=O)c1ccsc1 (stereo not drawn),Percent Effect,"30.3 µM, […]",-6.898%
CCn1nc(C)c(-c2cncn2CCN(C)C2CCCC2)c1C.Cl,Percent Effect,"30.3 µM, […]",-4.685%
CSc1nccc(N2C[C@@H](CN3CCCCC3)[C@@H](CO)C2)n1,Percent Effect,"30.3 µM, […]",-9.185%
CCOc1cc([C@H]2N[C@@H](c3nc(C)cs3)Cc3ccsc32)ccc1OC,Percent Effect,"30.3 µM, […]",85.49%
CN1CCN(C(=O)C2CCCN(c3cccnn3)C2)CC1 (stereo not drawn),Percent Effect,"30.3 µM, […]",101%
CCn1nc(C)c2nc(C(C)C)nc(NCC(=O)N3CCOCC3)c21,Percent Effect,"30.3 µM, […]",-23.63%
CC1CCC(N2Cc3nc(N)ncc3C2=O)CC1 (stereo not drawn),Percent Effect,"30.3 µM, […]",59%
COc1cc(C2Nc3cc(Cl)ccc3C3=NCCN32)cc(OC)c1OC (stereo not drawn),Percent Effect,"30.3 µM, […]",19.53%
Fc1cccc(N2CCCC3(CN(Cc4nccs4)CCO3)C2)c1.O=C(O)C(F)(F)F.O=C(O)C(F)(F)F (stereo not drawn),Percent Effect,"30.3 µM, […]",9.59%
CCc1noc(CNCCn2cc(C)cn2)n1,Percent Effect,"30.3 µM, […]",-10.46%
CC(NC(=O)NCc1cc(Br)cs1)c1ccccn1 (stereo not drawn),Percent Effect,10 µM,-58.94%
COc1ccc(CN2CCC(c3nnc(-c4scnc4C)o3)CC2)cc1,Percent Effect,"30.3 µM, […]",3.062%
CCc1cc(N[C@@H]2C[C@H]3CC[C@@H]2C3)n2nccc2n1,Percent Effect,"30 µM, 30.03 µM",24.99%
CCCn1ncc(-c2ccnc(NC3CC(C)(C)NC(C)(C)C3)n2)c1C,Percent Effect,"30.3 µM, […]",25.37%
Cn1ncc2c(N[C@@H]3C[C@@H]4CC[C@H]3C4)nc(-c3ccncc3)nc21,Percent Effect,"30.3 µM, […]",-15.13%
CCCn1ncc(-c2ccnc(NC3CCCc4ccccc43)n2)c1C (stereo not drawn),Percent Effect,"30 µM, 30.03 µM",93.43%
CCCn1cc(-c2ccnc(NC3CCc4ccccc4C3)n2)c(C)n1 (stereo not drawn),Percent Effect,"30 µM, 30.03 µM",2.067%
CCCn1ncc(-c2ccnc(N[C@@H]3C[C@@H]4CC[C@H]3C4)n2)c1C,Percent Effect,"30.3 µM, […]",89.15%
CCCn1cc(-c2ccnc(NC3CCCc4ccccc43)n2)c(C)n1 (stereo not drawn),Percent Effect,"30 µM, 30.03 µM",15.8%
CCCn1ncc(-c2ccnc(NC3CCSC3)n2)c1C (stereo not drawn),Percent Effect,"30.3 µM, […]",99.54%
CCCn1cc(-c2ccnc(NC3CCc4ccccc43)n2)c(C)n1 (stereo not drawn),Percent Effect,"30 µM, 30.03 µM",34.15%
Cc1ccc(C(=O)N2CCC3(CCN3c3ncccn3)C2)cn1.O=C(O)C(F)(F)F (stereo not drawn),Percent Effect,"30 µM, 30.03 µM",-27.47%
COC(=O)CCN(C)C(=O)c1csc(Cc2ccccc2F)n1,Percent Effect,"30 µM, 30.03 µM",-48.33%
O=C(O)C(F)(F)F.O=C(c1ccccc1)N1CCC2(CCCN2c2ncccn2)CC1,Percent Effect,"30 µM, 30.03 µM",-3.287%
Oc1cccc(CN2C[C@H]3CC[C@@H]2CN(Cc2ccc(F)cc2)C3)c1,Percent Effect,"30.3 µM, […]",102.6%
CCCN1C[C@H]2CC[C@@H]1CN(Cc1cccc(O)c1)C2,Percent Effect,"30.3 µM, […]",-137.4%
Cc1nnsc1CN1C[C@H]2CC[C@@H]1CN(Cc1ccc(F)cc1)C2,Percent Effect,"30 µM, 30.03 µM",-34.67%
Cc1ccc(CN2CCc3nnc(COCCN(C)C)n3CC2)o1.O=C(O)C(F)(F)F.O=C(O)C(F)(F)F,Percent Effect,"30.3 µM, […]",-5.489%
Cc1ccc2c(n1)N(CC1CC1)CCN(Cc1cnn(C)c1)C2,Percent Effect,"30.3 µM, […]",-21.1%
c1cc(-c2cn3nccc3nc2C2CCCCC2)nc(N2CCCC2)n1,Percent Effect,"30.3 µM, […]",41.66%
CN1CCCN(c2nccc(-c3c[nH]c4ccc(Br)cc34)n2)CC1,Percent Effect,"30.3 µM, […]",99.21%
CN1CCN(c2nccc(-c3cncnc3C3CCCCC3)n2)CC1,Percent Effect,"30.3 µM, […]",-9.341%
CN1CCCN(c2nccc(-c3c[nH]nc3C3CCCCC3)n2)CC1,Percent Effect,"30 µM, 30.03 µM",98.42%
c1cc(-c2c[nH]nc2C2CCCCC2)nc(N2CCCCCC2)n1,Percent Effect,"30.3 µM, […]",99.82%
CN1CCCN(c2nccc(-c3cc(C(=O)O)ccn3)n2)CC1,Percent Effect,"30 µM, 30.03 µM",-37.76%
CN1CCCN(c2nccc(-c3c[nH]nc3-c3ccncc3)n2)CC1,Percent Effect,"30.3 µM, […]",10.61%
Nc1nccc(-c2c[nH]nc2C2CCCCC2)n1,Percent Effect,"30 µM, 30.03 µM",44.22%
NC(=O)C1CCN(c2nccc(-c3c[nH]nc3C3CCCCC3)n2)CC1,Percent Effect,"30.3 µM, […]",100.2%
CN1CCCN(c2nccc(-c3cncnc3C3CCCCC3)n2)CC1,Percent Effect,"30.3 µM, […]",-3.717%
Cc1ccnc(N2CCC(C(N)=O)CC2)n1,Percent Effect,"30.3 µM, […]",-17.59%
NC(=O)[C@H]1CCCN(c2nccc(-c3c[nH]nc3-c3cccnc3)n2)C1,Percent Effect,"30.3 µM, […]",-17.38%
Cc1nnsc1C(=O)N1CCCC(n2nnc3cc(F)ccc32)C1 (stereo not drawn),Percent Effect,"30.3 µM, […]",2.47%
CC1COCCN1Cc1nc(-c2ccsc2)no1 (stereo not drawn),Percent Effect,"30.3 µM, […]",-0.3401%
same,Percent Effect,"10 mM, 10 mM as filed; unlikely as a test dose",-39.38%
CC(C)N1CCO[C@@H]2CN(S(=O)(=O)c3cccs3)CC[C@@H]2C1.O=C(O)C(F)(F)F,Percent Effect,"30.3 µM, […]",-39.91%
COc1ccc(OC)c(CN2CCc3nc4ccsc4c(=O)n3CC2)c1.Cl,Percent Effect,"30.3 µM, […]",12.93%
OC[C@@H]1CCCN1c1nccc(-c2c[nH]nc2-c2ccncc2)n1,Percent Effect,"30.3 µM, […]",21.87%
OC[C@H]1CCCN1c1nccc(-c2cncnc2C2CCCCC2)n1,Percent Effect,"30.3 µM, […]",-14.29%
OC[C@H]1CCCN1c1nccc(-c2c[nH]nc2C2CCCCC2)n1,Percent Effect,"30.3 µM, […]",98.96%
CCc1noc(C(C)N(C)CC(=O)Nc2ccc(Br)cc2C)n1 (stereo not drawn),Percent Effect,"30 µM, 30.03 µM",-22.21%
COc1ncccc1CN1C[C@@H]2COC[C@]2(COCC(=O)N(C)C)C1.O=C(O)C(F)(F)F.O=C(O)C(F)(F)F,Percent Effect,"30 µM, 30.03 µM",-7.446%
Clc1ccccc1C1(c2ccnc(-c3ncccn3)n2)CCNCC1,Percent Effect,"30 µM, 30.03 µM",30.19%
Clc1ccccc1C1(c2ccnc(C3CCCC3)n2)CCNCC1,Percent Effect,"30 µM, 30.03 µM",101.7%
Clc1ccccc1C1(c2ccnc(C3CC3)n2)CCNCC1,Percent Effect,"30 µM, 30.03 µM",-58.64%
Clc1ccccc1C1(c2ccnc(CC3CC3)n2)CCNCC1,Percent Effect,"30 µM, 30.03 µM",25.18%
CC(C)(C)c1nccc(C2(c3ccccc3Cl)CCNCC2)n1,Percent Effect,"30 µM, 30.03 µM",98.68%
CC(C)c1nccc(C2(c3ccccc3Cl)CCNCC2)n1,Percent Effect,"30 µM, 30.03 µM",-6.514%
